Bioassay records (PubChem BioAssay)
TEAD-YAP block = TEAD-YAP interaction inhibition; inhibition, % at 9.12 µM; HEK-TIYL cells, TEAD-Gal4/YAP UAS-luciferase luminescence; 1.4% of 640,000 active; in the data active = inhibition above about 32%;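 note: 0% = median of test compound wells and 100% = reference inhibitor wells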
FBW7 act = human FBW7 E3 ligase activation, primary screen. normalized activity (activation), % at 26.1 µM. AlphaScreen FBW7–phospho-cyclin E peptide binding, activator screen. 0.13% of 650,000 active. Q969H0; in the data active = normalized activity above about 1.9%;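 note: purified mutant Fbw7 with reduced substrate affinity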
Target sequence (Q969H0 whole entry, looked up): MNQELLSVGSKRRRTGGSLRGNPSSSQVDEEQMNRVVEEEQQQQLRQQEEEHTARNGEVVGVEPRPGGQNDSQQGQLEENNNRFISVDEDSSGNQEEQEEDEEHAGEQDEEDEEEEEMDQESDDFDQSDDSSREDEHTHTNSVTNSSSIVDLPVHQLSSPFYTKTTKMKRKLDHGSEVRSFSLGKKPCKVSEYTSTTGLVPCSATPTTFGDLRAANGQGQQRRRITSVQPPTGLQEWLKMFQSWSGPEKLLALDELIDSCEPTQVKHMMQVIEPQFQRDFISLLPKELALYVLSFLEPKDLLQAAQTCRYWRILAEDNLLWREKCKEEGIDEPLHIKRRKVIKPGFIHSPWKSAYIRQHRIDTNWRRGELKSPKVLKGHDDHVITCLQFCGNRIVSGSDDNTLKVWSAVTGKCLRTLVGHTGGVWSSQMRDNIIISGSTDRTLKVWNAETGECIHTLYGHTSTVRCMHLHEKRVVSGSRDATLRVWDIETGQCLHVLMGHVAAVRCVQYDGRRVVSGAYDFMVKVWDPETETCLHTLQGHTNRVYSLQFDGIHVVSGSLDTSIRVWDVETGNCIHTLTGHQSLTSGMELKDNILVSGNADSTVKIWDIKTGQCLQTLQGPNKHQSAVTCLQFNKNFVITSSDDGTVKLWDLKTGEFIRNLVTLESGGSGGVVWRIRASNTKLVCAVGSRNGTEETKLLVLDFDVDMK
GPR151 ag = activators of human GPR151 | PathHunter beta-arrestin GPR151 cells, luminescence | Q8TDV0 | activation, % at 11.2 µM | 1% of 650,000 active; in the data active = activation above about 4.9%;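 note: 0% = median of compound wells and 100% = cells with positive control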
MITF primary = inhibitors of human MITF | O75030 | 0.91% of 650,000 active | AlphaScreen MITF homodimerization, bead proximity signal | inhibition, % at 2.6 µM; in the data active = inhibition above about 50%;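 note: 0% = vehicle wells with protein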
Numbers without * were called inactive. In the library only some 3.5% were active in any assay of this set; here they are far more common.

SMILES	TEAD-YAP block	FBW7 act	GPR151 ag	MITF primary
O=C1CCCN1CCn1cnc2c(NCCc3ccc(O)cc3)nc(N3CCN(c4ccccn4)CC3)nc21	36*	0	0	5
Oc1ccc(CCNc2ccnc(Nc3ccc(N4CCOCC4)cc3)n2)cc1	45*	0	3	8
Cc1ccc(COc2ccc(CO)cc2Cl)cc1	33*	0	-1	7
Cc1cc(=O)oc2c1ccc1oc(C(=O)c3ccccc3)c(-c3ccccc3)c12	72*	0	0	6
Clc1ccc(-n2ncc3c(N4CCCCC4)ncnc32)cc1	96*	0	-1	-10
COc1ccc(CNC(=O)COC(=O)CCSc2ccccc2)cc1	-7	0	-2	10
CCOC(=O)C1=CN(Cc2ccc(Cl)cc2)C=C(C(=O)OCC)C1c1ccc(OC)cc1	-6	0	2	3
CCOC(=O)C1CCN(c2ncnc3c2c(-c2ccccc2)cn3-c2cccc(C(F)(F)F)c2)CC1	-5	0	2	-1
CCS(=O)(=O)C1=NN2C(=N)/C(=C\c3ccc([N+](=O)[O-])o3)C(=O)N=C2S1	3	-1	0	93*
Cc1cc(-c2cnc(N3CCCCC3)nc2C2CCN(C(=O)OC(C)(C)C)CC2)on1	1	0	3	-23
Cc1ccccc1OCC(O)CN1CCN(c2ccc(F)cc2)CC1 (stereo not drawn)	8	0	-1	-14
CCOc1ccc(CN2CCOc3ccc(CN4CCN(C(C)=O)CC4)cc3C2)cc1	37*	0	1	-4
O=C(Nc1ccc(F)cc1F)NC1CC(=O)N(c2ccc(F)cc2)C1 (stereo not drawn)	-1	0	0	-3
CCCc1ccc(-c2ccc(C(=O)Oc3ccccc3F)cc2)nc1	55*	0	5	11
CCCNc1nc(Nc2ccncn2)nc2nc[nH]c12	36*	0	-1	16
CCNc1nc(NC(C)CC)nc(ON=C(C)C)n1 (stereo not drawn)	36*	0	0	29
COc1cc(/C=C(\C#N)C(=O)c2ccc(O)c(O)c2)cc(I)c1O	-1	0	-1	85*
O=C(Nc1ccc(Cc2ccncc2)cc1)c1ccc([N+](=O)[O-])cc1Cl	36*	0	-1	3
COc1cccc2cc(C(=O)NCc3ccco3)c(=Nc3ccc(C(=O)O)cc3)oc12	46*	0	2	-3
Cc1ccc(NC(=O)C(=O)NCC(C)(C)C)cc1C	-80	0	2	2
O=C(Nc1cnc2ccccc2c1)c1ccc(Cl)cc1Cl	66*	0	-4	10
OC1CCC(Nc2nc(NC3CCN(Cc4ccccc4)CC3)c3ncn(-c4ccsc4)c3n2)CC1 (stereo not drawn)	60*	0	4	-5
COCCNc1ccc2ncc(-c3cccc(CO)c3)n2n1	33*	0	0	-17
O=C(OCC(=O)N1CCN(Cc2ccccc2)CC1)c1cc(O)c(O)c(O)c1	-11	0	-1	84*
Cc1cc2c(cc1C)-c1nc3ccccc3cc1C2=O	-30	0	-3	4
SMILES	TEAD-YAP block	FBW7 act	GPR151 ag	MITF primary
Cc1ccoc1C(=O)NCC1Cc2cc(-c3ccc(S(C)(=O)=O)cc3)ccc2O1 (stereo not drawn)	39*	1	1	15
Nc1c(C(=O)Nc2ccc3c(c2)OCCO3)sc2nc3cc4c(cc3cc12)OCCO4	-77	0	0	11
COc1cccc(CN(CCN(C)C)C(=O)c2cnc3cc(-c4cn[nH]c4)ccn23)c1	-10	0	-2	-4
Clc1ccc(OCc2nc(-c3ccccn3)no2)c(Cl)c1	36*	0	-5	5
CC(C)c1nnc(C2CCN(C(=O)NCc3ccccc3)CC2)o1	5	1	-1	-2
COc1cccc2c1C(=O)c1c(O)c3c(c(O)c1C2=O)C[C@@](O)(C(=O)CO)C[C@@H]3O[C@H]1C[C@H](N)[C@H](O)[C@H](C)O1	92*	0	-3	44
CN(C)/C=N/C1=C(C#N)C(c2ccc3c(c2)OCO3)c2ccc3ccccc3c2O1 (stereo not drawn)	45*	0	1	-7
O=C(NC(=S)Nc1nc2ccccc2s1)c1ccccc1Cl	70*	0	-10	0
COc1cc(Nc2nccc(Nc3ccc4c(c3)OCO4)n2)cc(OC)c1OC	34*	0	2	3
Oc1c(C(Nc2ccccn2)c2ccco2)ccc2cccnc12 (stereo not drawn)	63*	0	1	28
Cc1[nH]c2c(Cl)c(Cl)ccc2c1CCNC(=O)Cn1nc(-c2ccc(Cl)cc2)c2ccccc2c1=O	-3	0	-1	25
COc1ccc(NC(=O)c2ccc(NC(=O)c3ccc(NC(=O)c4cccc(C)c4)cc3)cc2)cc1	2	0	2	-2
COc1cc(Nc2cc(N3CCN(C(=O)c4ccco4)CC3)c3noc4c3c2C(=O)c2ccccc2-4)cc(OC)c1OC	40*	0	-2	9
N#C/C(=C\c1c(Oc2ccccc2)nc2ccccn2c1=O)C(=O)N1CCOCC1	21	0	0	-9
COCCOC(=O)C1=C(C)NC2=C(C(=O)CC(c3ccc(OC)c(OC)c3)C2)C1c1cccc(C)c1 (stereo not drawn)	43*	0	1	4
CC(C)(C)c1ccc(C(=O)Nc2nc3ccccc3s2)cc1	39*	0	1	10
COc1ccc(C(=O)N2CCN(Cc3cc(OC)c(OC)c(OC)c3)CC2)cc1OC	-2	0	0	32
Cc1nc2ccccc2n1CC(O)COc1ccc(C(C)C)cc1 (stereo not drawn)	48*	0	0	-3
CC(C)(C)c1ccc(OCC(O)CS(=O)c2ccccn2)cc1 (stereo not drawn)	-2	0	1	7
CCOc1ccccc1N1CCN(Cc2cc(-c3ncccn3)ccc2O)CC1	-5	0	1	-5
C=CCC(C)(CC=C)NC(=O)C(F)(F)F	3	0	0	5
O=c1cc(Nc2ccc3c(c2)OCCO3)[nH]c(=O)n1C1CCCCC1	58*	0	1	11
COc1cc(N2CCN(c3cccc(C(F)(F)F)c3)CC2)ncn1	18	1	0	16
CCn1c(SC)nnc1-c1cccn(Cc2ccc(Cl)cc2Cl)c1=O	-8	0	1	-1
Cc1csc(NC(=O)CCC(=O)N(CC(=O)NC2CCCCC2)c2cccc(F)c2)n1	6	0	-1	6
SMILES	TEAD-YAP block	FBW7 act	GPR151 ag	MITF primary
CCN=c1scc(C)n1/N=C/c1ccc2c(c1)OCCO2	-28	0	-2	12
CS(=O)(=O)c1ccc(-c2ccnc(Nc3ccc(-n4ccnn4)cc3)n2)cc1	11	0	1	14
CCOc1cc2c(cc1OCC)C1CN(C2)Cc2cc(OCC)c(OCC)cc21	-7	0	1	-2
Brc1cccc(OCCOCCn2ccnc2)c1	2	0	1	21
O=C(CCCCC(=O)NNC(=O)CCc1ccccc1)NNC(=O)CCc1ccccc1	2	2.3*	-2	10
Cc1ccccc1/C=N/Nc1ccc(S(N)(=O)=O)cc1[N+](=O)[O-]	-13	2.0*	1	14
Cc1csc(-c2cnc3ccc(NCCCO)nn23)c1	34*	0	1	16
COc1cc(-c2cnc3ccc(NCCCO)nn23)ccc1O	75*	0	0	8
